Mito fusion yeast – mitochondrial division inhibition or fusion activation | S. cerevisiae fusion-defective mutant growth rescue, CellTiterGlo 48 h | Potency, µM (top dose mostly 46.1 µM), usual class: activators | 320,000 tested, 0.23% active; also: nearly all actives have a fitted effect of over 45% in size
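S. cerevisiae fusion-defective temperature-sensitive mutants (e.g. fzo1-1, mgm1-5) grown 48 h at 37C in YPEG (ethanol/glycerol non-fermentable) medium with 23 nl compound per well; growth rescue read as CellTiterGlo luminescence.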
TDP-43 yeast inh – inhibitors of TDP-43 toxicity in yeast; TDP-43 expressing yeast growth rescue, BacTiter-Glo, 24 h; Potency, µM (highest dose often 46.1 µM), actives largely listed as activators; 410,000 tested, 1.8% active; also: nearly all actives have a fitted effect of over 50% in size
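Growth rescue of TDP-43-toxic yeast measured as ATP luminescence (BacTiter-Glo). Cells grown to mid-log in raffinose, induced in galactose at OD600=0.02, exposed to compound 24 hr at 30 deg C.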
Abeta yeast res – compounds reversing amyloid beta toxicity in yeast. yeast expressing A-beta42, growth rescue, OD600, 48 h; response scale: 0% DMSO, 100% iron-clioquinol control. AID 1347071. 410,000 tested, 0.063% active. Potency, µM (top dose mostly 46.1 µM), most hits filed as activators; also: nearly all actives have a fitted effect of over 55% in size
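Yeast A-beta toxicity model in growth medium with pinned compounds, 48 h at 30 C; growth read as absorbance at 600 nm. Normalized to FeCl3/clioquinol equimolar mix (positive) and DMSO (negative).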
FUS yeast rescue – FUS proteinopathy suppression in yeast; S. cerevisiae FUS-expressing, growth rescue, OD600, 24 h; Potency, µM (titrated, usually from 76.6 µM), actives largely listed as activators; 390,000 tested, 0.24% active; AID 1347120; also: nearly all actives have a fitted effect of over 55% in size
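Cultures pregrown in 2.5% raffinose medium are shifted to minimal medium containing 2% galactose to express toxic FUS. Compounds are tested at several concentrations. After 24hr at 30C, growth is quantified at 600 nm absorbance.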
aSyn rescue – inhibitors of alpha-synuclein toxicity in yeast; Yeast expressing alpha-synuclein, growth rescue, BacTiter-Glo, 24 h; Potency, µM (titrated, usually from 46.1 µM), usual class: activators; 370,000 tested, 0.14% active; also: nearly all actives have a fitted effect of over 65% in size
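Screening used galactose-induced yeast with toxic alpha-synuclein levels, exposed to compound for 24 hr at 30 deg C. Cell growth, read with BacTiter-Glo luminescence, gave the measured signal.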
Numbers stand for hits; - = inactive; ? = inconclusive; . = no result shown; ! = repeats disagree; [ ] = another dose, or the depositor's remark. Most compounds without a hit are left out; they make up all but 2.2% or so of the library. Calls follow the shape of the dose curve; as a rule, active = well fitted curve in the direction sought with a large enough effect; inconclusive = small, poorly fitted or top-dose-only effect, or another doubt; inactive = no such curve, though single readings can be large; an effect the other way counts as inactive or inconclusive.

SMILES | Mito fusion yeast | TDP-43 yeast inh | Abeta yeast res | FUS yeast rescue | aSyn rescue
CCCn1c(SCC(=O)c2cc(C)n(-c3cc(C)on3)c2C)n[nH]c1=O | - | - | - | - | -
CCOc1ccc(NC(=O)c2cnn3c2NC(c2ccccc2)=CC3c2cccc(OC)c2OC)cc1 (stereo not drawn) | . | -[9.22 µM] | - | 22µM | .
Cn1c(-c2ccccc2)cc2c3no[n+]([O-])c3ccc21 | - | 3.5µM | - | - | -
CCOc1ccc(-c2nnc(-c3ccncc3)o2)cc1 | - | ? | - | - | -
Cc1ccc(F)cc1NC(=O)c1c(-c2ccccc2)noc1C | - | 20µM | - | - | -
COc1ccc(NC(=O)CSc2ccc(-c3ccccn3)nn2)cc1OC | - | - | - | - | -
COc1cc(C2CC(=O)Nc3c2c(=O)[nH]c2ncnn32)ccc1O (stereo not drawn) | . | - | - | - | .
O=C1NC(=O)C2(C=C(c3ccccc3)C(O)(c3ccccc3)C2)N1 (stereo not drawn) | . | - | - | . | -
CCCN(C(=O)c1c(C)oc2ncn(CC(C)C)c(=O)c12)c1ccccc1C | . | ? | - | - | .
Cc1ccc(Cl)cc1N1CCN(C(=O)C2CCN(S(=O)(=O)c3cccc4nonc34)CC2)CC1 | . | - | - | ? | .
COc1ccc(Nc2ncc(C(=O)N3CCN(c4ccc(F)cc4)CC3)c3ccccc23)cc1 | - | - | - | ? | -
Cc1nnc(NC(=O)c2ccc(S(=O)(=O)N3CC(C)CC(C)C3)cc2)o1 (stereo not drawn) | - | - | ? | - | 16µM
O=c1[nH]c(=O)n(C(c2ccccc2)(c2ccccc2)c2ccccc2)cc1N(CCO)CCO | . | 20µM | - | . | -
Cc1ccccc1Nc1c2c(nc3nncn13)CCC2 | . | - | - | - | .
Cc1ccc(O)c(N=Nc2ccccc2)n1 | - | 11µM | - | - | -
CCN(CC)C(=O)CC[C@H]1CC[C@]2(CCCN(C(=O)c3ccc4ccccc4n3)C2)O1 | . | . | . | - | .
N/C(=N\OC(=O)c1ccc(Cl)cc1Cl)c1cccnc1 | - | 12.6µM | - | - | -
O=C(O)c1ccc2c(c1)C1C=CCC1C(c1cc3c(cc1Br)OCO3)N2 (stereo not drawn) | 11µM | ? | - | - | -
Cc1nc2ccccn2c1C(=O)CSc1ccc(Cl)cc1Cl | - | ? | - | - | -
CC(=O)Nc1ccc(NC(=O)C(C)OC(=O)CCCc2c[nH]c3ccccc23)cc1 (stereo not drawn) | - | - | - | - | -
Cc1ccc(S(=O)(=O)Nc2ccc3nc(C)sc3c2)c(C)c1 | - | 13µM | - | - | -
CCOC(=O)c1[nH]c2c(c1Cc1ccccc1C)C(=O)CC(c1ccccc1)C2 (stereo not drawn) | . | - | - | - | .
Cc1ccc(Cl)cc1N1CCN(C(c2ccc(F)cc2)c2nnc(-c3ccccc3)o2)CC1 (stereo not drawn) | . | - | - | - | .
Cc1c(C)n2c(SCC(=O)N3CCCCC3)nnc2[nH]c1=O | - | - | - | - | -
COc1ccc(C)cc1NC(=O)COCc1cc(-c2ccc(F)cc2)on1 | . | 35µM | - | ? | .
SMILES | Mito fusion yeast | TDP-43 yeast inh | Abeta yeast res | FUS yeast rescue | aSyn rescue
O=C(O)c1ccc(Nc2nc(-c3ccccc3)nc3ccccc23)cc1 | - | 22µM | - | - | -
O=C(Nc1cccn(Cc2c(Cl)cccc2Cl)c1=O)c1ccccc1Cl | - | 4µM | - | - | -
COc1cccc(C2=CC(=O)C[C@H](c3ccc(Cl)cc3)C2)c1 | ? | 13µM | - | ? | -
CN(C)/[N+]([O-])=N/Oc1ccc([N+](=O)[O-])cn1 | . | . | . | . | -
CCOc1ccc(CC(=O)Nc2sc(Cc3ccccc3)c(C)c2C(N)=O)cc1OCC | - | - | - | 14µM | -
CN1C(C(=O)N2CCc3ccccc3C2)=CC(c2ccc(F)cc2)=NS1(=O)=O | - | 13µM | - | - | -
O=C(NC(=S)Nc1ccccc1O)c1cncc(Br)c1 | . | - | ? | - | 17.8µM
COc1ccccc1C(=O)N1CCN(c2cccc(C(F)(F)F)c2)CC1 | - | 14µM | - | - | -
CCOC(=O)c1c(NC(C)=O)sc2c(O)cccc12 | - | - | - | - | .
O=C(NCc1csc(-c2ccccc2)n1)c1cc(F)cc2c1OCOC2 | - | 13µM | - | - | -
COc1cc(O)c(C(CC(=O)N2CCC(C)CC2)c2ccc3c(c2)OCO3)c(OC)c1 (stereo not drawn) | . | . | . | - | .
